# High-throughput results: PubChem, The Scripps Research Institute Molecular Screening Center
# Compounds with a hit are over-represented: about 2.8% of the library has one in this group of screens.
# rCAG binder: binds r(CAG) RNA repeats. r(CAG) RNA repeat, TO-PRO-1 dye displacement fluorescence. inhibition, % at 3 µM. 370,000 tested, 1.3% active;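 active = inhibition above the plate cutoff, the mean of all test compounds on that plate plus 3 SD, cut at about 35% in these data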;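 also: 0% = DMSO alone and 100% = 100 µM mitoxantrone as full dye displacement; higher means more dye released from RNA so lower well fluorescence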
# MsrA inhibitor: inhibitors of bovine MsrA; purified bovine MsrA, absorbance read-out; inhibition, % at 15.5 µM; AID 651718; 360,000 tested, 0.75% active; in the data active = inhibition above about 4.5%;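 also: 0% = vehicle wells with enzyme and 100% = reference inhibitor wells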
# bovine MsrA act: bovine methionine sulfoxide reductase A activation; purified bovine MsrA, absorbance read-out; activation, % at 10.6 µM; 360,000 tested, 0.3% active; AID 602163; in the data active = activation above about 7.5%;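 also: 0% = vehicle and 100% = reference activator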
# HGIII-sPLA2 inh: Blocks human group III sPLA2 activity; QFRET BODIPY PC-A2 liposome hydrolysis, fluorescence; inhibition, % at 12.2 µM; 370,000 tested, 0.56% active; AID 743126;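 active = inhibition above mean plus 3 SD of compounds lying within the high and low control bounds, cut at about 19% in these data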;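 also: 0% = median of test compound wells and 100% = no enzyme DMSO wells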
# Target sequence (Q9NZ20 whole entry, looked up): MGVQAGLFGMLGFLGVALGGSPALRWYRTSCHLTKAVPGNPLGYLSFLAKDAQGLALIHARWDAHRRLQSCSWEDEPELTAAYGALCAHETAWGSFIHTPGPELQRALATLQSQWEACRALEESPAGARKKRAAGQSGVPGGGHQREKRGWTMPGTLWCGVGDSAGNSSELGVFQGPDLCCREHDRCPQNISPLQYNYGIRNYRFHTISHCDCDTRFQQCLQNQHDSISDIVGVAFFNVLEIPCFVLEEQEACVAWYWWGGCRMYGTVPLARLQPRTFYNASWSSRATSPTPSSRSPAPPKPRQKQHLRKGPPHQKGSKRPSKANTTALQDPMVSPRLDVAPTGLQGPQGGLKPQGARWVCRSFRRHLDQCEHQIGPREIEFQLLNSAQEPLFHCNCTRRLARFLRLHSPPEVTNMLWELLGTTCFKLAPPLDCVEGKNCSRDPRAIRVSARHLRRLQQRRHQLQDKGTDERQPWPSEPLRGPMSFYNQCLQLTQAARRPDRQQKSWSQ
# sPLA2 confirm: human GIII-sPLA2 inhibition, confirmation; shares compounds with HGIII-sPLA2 inh; recombinant hGIII-sPLA2, BODIPY PC-A2 QFRET fluorescence; inhibition, % at 12.2 µM; 2,000 tested, 34% active; AID 743280;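 active = mean inhibition across triplicates above the hit cutoff set in the earlier primary screen, cut at about 19% in these data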;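 also: 0% = enzyme with DMSO and 100% = DMSO wells lacking enzyme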
# BODIPY interf: 535nm fluorescence interference, HGIII-sPLA2 counter-screen | AID 743282 | inhibition, % at 12.2 µM | 2,000 tested, 8.5% active | shares compounds with HGIII-sPLA2 inh | BODIPY FL product fluorescence interference, QFRET;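 active = average inhibition above the solvent-only control mean plus 3 SD, cut at about 6% in these data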;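 also: 0% = DMSO with substrate plus product and 100% = DMSO with substrate alone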
# 535nm interf DR: counter-screen for HGIII-sPLA2 inhibitors: 535nm fluorescence interference, dose response; shares compounds with HGIII-sPLA2 inh; BODIPY FL product fluorescence interference, cell-free; IC50, µM; 240 tested, under 10 active; AID 743455;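 active = IC50 at or below 10 µM; inactive = IC50 above 10 µM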
# Numbers without * were called inactive; · = not tested or not shown.
SMILES,rCAG binder,MsrA inhibitor,bovine MsrA act,HGIII-sPLA2 inh,sPLA2 confirm,BODIPY interf,others
CCCN1C(=O)/C(=C2/C=Cc3ccccc3N2CC)SC1=S,3,0,-4,21*,51*,13*,
CC1(C)CC(=O)c2sc(NS(=O)(=O)c3ccccc3)nc2C1,4,3,0,-1,·,·,
COc1cccc(Nc2nc(C(N)c3ccccc3)cs2)n1 (stereo not drawn),9,1,-2,24*,6,-9,
Cc1ccc2c(c1)C(=O)C(=O)N2CCOc1ccccc1,-2,1,-10,25*,13,-1,
O=[N+]([O-])c1ccc(Cl)cc1N/N=C/c1ccncc1,-3,1,-4,20*,9,1,
Cc1ccc(O)c(N=Nc2nccs2)c1,3,2,-2,25*,19,9.9*,
CCCC(=O)Nc1nc(C)c(-c2csc(Nc3cc(OC)ccc3OC)n2)s1,22,1,-2,4,·,·,
S=c1[nH]nc(-c2ccccc2Cl)n1/N=C/C=C/c1ccco1,20,2,0,17,·,·,
Cc1ccc(NC(=O)C/C(N)=N/OC(=O)Nc2ccc(C)c(Cl)c2)cc1,3,-1,-2,-2,·,·,
CC1(C)Cc2c(sc(NC(=O)c3ccc4c(c3)OCCO4)c2C(N)=O)C(C)(C)N1,6,1,-3,-9,·,·,
Clc1ccccc1Cn1nc(-c2ccccc2)nc1-c1ccccc1,1,-1,1,-7,·,·,
O=C(NC1C2CCCC1CN(C1CC1)C2)c1ccc(Cl)cc1 (stereo not drawn),-1,1,-2,20*,19,-6,
COc1ccc(-c2n[nH]c(=S)nc2-c2ccc(OC)cc2)cc1,5,2,-2,19*,26*,5,
COc1ccc(C(=O)OCC(=O)Nc2ccc(OC(F)F)cc2)c(OC)c1,-3,0,-11,-13,·,·,
CC(C)c1ccc(NC(=O)Nc2nc(C(N)CCc3ccccc3)cs2)cc1 (stereo not drawn),30,1,3,21*,17,-10,
CCN(CC)c1ccc(/C=N/NC(=O)OC(C)(C)C)cc1,-6,2,-7,3,·,·,
C/C(=N\NC(=O)c1ccccc1F)c1ccc2c(c1)Nc1ccccc1S2,9,0,-7,20*,45*,10*,
O=C(CCN1C(=O)/C(=C/c2ccc3c(c2)OCO3)SC1=S)Nc1cccc(C(=O)O)c1,10,0,-1,-10,·,·,
CCOc1cc(N2CCOCC2)c(OCC)cc1NC(=O)c1ccc(OC)cc1,-5,0,-3,-1,·,·,
CC(C)c1nc2c(c(=O)c3ccccc3n2C)c(=O)n1-c1ccc(F)cc1,0,0,-4,24*,1,-16,
CC(C)C1Nc2ccc(S(N)(=O)=O)cc2C2C=CCC21 (stereo not drawn),28,0,-3,-16,·,·,
COc1ccc(C(=O)/C=C/Nc2ccc([N+](=O)[O-])cc2C)c(OC)c1,·,·,-6,·,·,·,
CCOC(=O)c1cccc(-c2ccc(C=O)o2)c1,4,4,-12,8,·,·,
C=CCNC(=S)NNC(=O)c1cccn(Cc2ccc(Cl)cc2Cl)c1=O,3,1,0,26*,22*,1,
CCOc1ccccc1NC(=O)C(OC(=O)c1ccccc1O)c1ccccc1 (stereo not drawn),-2,0,3,22*,-18,-11,
SMILES,rCAG binder,MsrA inhibitor,bovine MsrA act,HGIII-sPLA2 inh,sPLA2 confirm,BODIPY interf,others
C/C(=N\NC(=O)c1ccc(N(C)C)cc1)c1ccc(C)c(C)c1,-2,2,-7,31*,6,-2,
S=C(Nc1ccccc1Oc1ccccc1)Nc1cccc(Cl)c1Cl,8,0,-2,22*,30*,6.7*,
O=C(NNC(=S)Nc1ccc(C(=O)O)c(O)c1)c1ccncc1,10,3,1,20*,6,-3,
O=C(OCc1cn(Cc2ccc(F)c(F)c2)nn1)N1CCOCC1,3,·,·,19*,-3,-2,
CC12CCC(c3c(C(=O)O)nn(-c4ccc(F)cc4)c31)C2(C)C (stereo not drawn),4,-1,-2,-1,·,·,
COc1ccc(N=Nc2nc(-c3ccccc3)c(-c3ccccc3)[nH]2)cc1,7,-1,-2,28*,30*,2,535nm interf DR=>122
COC(=O)[C@]12CCCCC=C1N(Cc1ccc3c(c1)OCO3)C(=O)[C@H](CC(=O)NCc1cccc(C(F)(F)F)c1)C2,3,0,·,-10,·,·,
O=C(Nc1ccc(COc2ccccc2)cc1)Oc1ccccc1N1CCOCC1,2,0,-2,25*,2,-10,
CCCCCCCCNC(=O)c1cccnc1SCC(=O)Nc1ccc(OC)cc1OC,1,0,-4,22*,-9,-41,
CCN(CC)c1ccc(-c2nc3cnccn3c2NC2CCCC2)cc1,0,-1,-13,21*,27*,-12,
Cc1cccc(NC(=O)NCC(c2ccco2)N2CCCCC2)c1 (stereo not drawn),-4,0,-1,-6,·,·,
CCc1ccc2nc(SCC(=O)NCC3CCCO3)c(C#N)cc2c1 (stereo not drawn),0,2,-8,5,·,·,
CCCCCOc1ccc(/C=c2\sc3nc(=O)c(-c4ccccc4)nn3c2=O)cc1OC,20,0,-10,4,·,·,
Cc1nc2nc(-c3ccco3)[nH]n2c(=O)c1Cc1ccccc1,2,2,-10,1,·,·,
CC(C)(CCC(=S)N1CCOCC1)C1CCCCC1,-5,1,-3,19*,18,-7,
COc1cc(/C=C/c2[nH]c(=O)[nH]c(=O)c2[N+](=O)[O-])ccc1OCCC(C)C,4,2,-4,1,·,·,
COc1ccc(/C=N/NC(N)=S)cc1,-1,2,-8,21*,2,-9,
c1ccc(SCCOCCN2CCOCC2)cc1,-5,-1,-3,1,·,·,
OC[C@@H](O)[C@H](O)C(/C=N/Nc1ccccc1)=N\Nc1ccccc1,4,2,0,20*,23*,3,
CC[n+]1c(/C=C(\C)SC)sc2ccccc21,6,4,2,-3,·,·,
O=C(NNC(=S)NC1CCCCC1)c1ccccc1O,6,0,-4,44*,44*,0,535nm interf DR=>122
S=C(NCc1ccccc1)Nc1cccc(Cl)c1,-3,1,3,-2,·,·,
COc1ccc(CNC(=O)CCC(=O)n2ncc3cc(C)ccc32)cc1,3,1,-9,-1,·,·,
CCN1CCN(S(=O)(=O)c2cccc(S(=O)(=O)N3CCOCC3)c2)CC1,1,0,-3,2,·,·,
CCC(C)c1ccccc1OCCOCCN1CCCC1 (stereo not drawn),-8,0,-3,20*,-1,-20,
COc1ccc(-c2ccc3c(n2)CCCN3Cc2ccccc2C(F)(F)F)cc1,7,2,·,17,·,·,
CCCS(=O)(=O)NC(=O)C1(C)CCN(C(=O)COc2ccc(Cl)cc2Cl)C1 (stereo not drawn),8,-1,-2,3,·,·,
O=C(NNC(=S)Nc1ccc(F)cc1)c1cccc([N+](=O)[O-])c1,5,2,-1,25*,31*,0,
CCC(C)NS(=O)(=O)c1ccc(NC(=O)C(Sc2ccccc2)c2ccccc2)cc1 (stereo not drawn),17,-1,-2,-51,·,·,
Cc1cnc(C)c(Nc2nc(C(N)Cc3ccc(Cl)cc3)cs2)n1 (stereo not drawn),14,-1,-1,25*,2,-16,
